Experimental data: PubChem BioAssay AID463173 (ICCB-Longwood Screening Facility, Harvard Medical School, 2010)
Hit rate of the full screen: of about 52,000 compounds, about 1,700 (3.3%) were called active. Many of the other results were omitted from the sample, so actives are more common in it than they were. Values without a mark were called inactive. No stated cut-off is given here; in the data, active means survival mostly below about 52% (no sharp cut-off); inactive means mostly above about 56%.

test system: Wild type; assay: growth inhibition of S. aureus wild type versus tarO mutant, primary screen, teichoic acid synthesis inhibitors, RN4220, OD600 (AID 463173); conditions: S. aureus RN4220 wild type/DeltatarO growth, OD600, 18 h, stronger effect = lower value, screened at 18.75 µg/mL (by protocol)

Compound	survival
CCOc1ccccc1NC(=O)c1ccc(F)c(S(=O)(=O)NCc2ccc3c(c2)OCO3)c1	63%
CC(C)(C)n1cnc2cc(NCc3ccccc3Cl)ccc21	8% (active)
Cc1nc2c(C(=O)N(C)Cc3ccccc3)c[nH]n2c(=O)c1Cc1ccc(Cl)cc1	94%
CCOC(=O)c1c(NC(=O)CS(=O)(=O)c2ccc(C)cc2)sc2c1CCC(C)C2 (stereo unspecified)	73%
Cc1ccc(-n2nc(C)c3c(C)cc(=O)n(CC(=O)NC(C)c4ccccc4)c32)cc1 (stereo unspecified)	143%
Cc1ccc(N2CCN(S(=O)(=O)c3cc(C(=O)Nc4cc(Cl)cc(Cl)c4)ccc3F)CC2C)cc1 (stereo unspecified)	71%
COC(=O)c1cc2oc3ccccc3c2n1Cc1nc(-c2cccc(C)c2)oc1C	72%
COc1cccc(CNC(=O)c2ccc3oc(=O)n(Cc4ccccc4)c3c2)c1	-3% (active)
COc1ccc(CCNC(=O)CCc2c(C)nc3c(-c4ccc(F)cc4)c(C)nn3c2C)cc1OC	137%
Cc1cccc(N2CCN(c3ncnc4c3cnn4-c3ccc(Cl)cc3)CC2C)c1 (stereo unspecified)	83%
CCOc1ccc(CC(=O)NCCc2csc3nc(-c4ccccc4F)nn23)cc1	119%
CCCSCCCNC(=O)c1ccc2c(c1)sc1nc(-c3ccc(OCC)cc3)cn12	85%
Cc1ccc(Cl)cc1NC(=O)c1ccc(NC(=O)N2CCSc3ncccc32)cc1	71%
Cc1cc(C)c(NC(=O)Cn2c(=O)n(Cc3ccc(C(=O)NCc4ccc5c(c4)OCO5)cc3)c(=O)c3ccccc32)c(C)c1	83%
Cc1ccccc1Nc1sc(C(=O)c2ccccc2)c(N)c1C(=O)NCc1ccc(Cl)cc1	73%
CCCCSc1nnc2n(-c3cccc(C)c3)c(=O)c3c4c(sc3n12)CCCC4	-1% (active)
CCCCCCC1CCC(C(=O)NC(C(=O)O)C(C)C)CC1 (stereo unspecified)	59%
COc1cc(OC)cc(C(=O)Nc2ccccc2-c2nc3ccccc3s2)c1	41%
Cc1ccc(C(=O)/C=C/c2cn(CC(O)CN3CCCCCC3)c3ccccc23)cc1 (stereo unspecified)	28% (active)
CCOc1ccccc1NC(=O)CC(c1ccc(F)cc1)N1Cc2ccccc2C1=O (stereo unspecified)	80%
CC(=O)NC(C)c1nc2ccccc2n1Cc1ccccc1Cl (stereo unspecified)	91%
CCCCOc1ccc(CN2C(=O)C(=O)c3cc(C)ccc32)cc1OC	87%
COC(=O)c1ccc(Nc2nc(-c3ccc(C)cc3)nc3ccccc23)cc1	7% (active)
COc1ccc(CNc2nc(-c3ccco3)nn2C(=O)c2ccccc2Cl)cc1	95%
CCn1cc2nc(SCc3cccc(OC)c3)n(Cc3ccc(Cl)cc3)c(=O)c2n1	10% (active)
O=C1COc2cc(S(=O)(=O)NCc3ccco3)c(Cl)cc2N1	73%
